Assay results published in PubChem BioAssay (NCI).
The panel holds about 83,000 compounds, 20% with a hit somewhere; the sample as a whole holds those more often.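 48-hour exposure, single concentration, 96-well plates; percent growth endpoint where 0 means no net growth. Active: below 10.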 Activity calls are given as the source filed them.

Columns and labels:
Assay in all cases: NCI-60 one-dose screen, 48 h (100 = growth as untreated, 0 = no growth, -100 = all killed)
Settings in all cases: 10 µM unless noted
[1] = test system: SK-MEL-2 melanoma
[2] = test system: EKVX NSCLC
[3] = test system: SN12C renal
[4] = test system: UO-31 renal
[5] = test system: TK-10 renal
[6] = test system: ACHN renal
[7] = test system: CAKI-1 renal
[8] = test system: A498 renal
[9] = test system: CCRF-CEM leukemia
[10] = test system: MOLT-4 leukemia

Measured: growth

COc1cc2c(c(OC)c1OC)CCC(c1cccc(NC(=O)c3ccc(Br)cc3)c1)O2 (stereo not given)
inactive: [1] 87.4% | [2] 77.2% | [3] 85.7% | [4] 66.6% | [5] 89.9% | [6] 91.2% | [7] 90.3% | [8] 69.3% | [9] 67% | [10] 41.1%

COc1cc(-c2nc3sccn3c2-c2ccnc(NCCNS(=O)(=O)c3ccccc3)n2)ccc1F
inactive: [1] 54.2% | [2] 61.5% | [3] 46.4% | [4] 16.1% | [5] 57% | [6] 41.1% | [7] 26.9% | [8] 48.9% | [9] 30.9% | [10] 24.7%

CCCCCCCCCCCCCCCCCCOc1ccccc1CC(=O)OCC[N+](C)(C)C
active: [7] 9.52% | [9] 5.24% | [10] -7.37%
inactive: [1] 64.8% | [2] 46.9% | [3] 10% | [4] 61.3% | [5] 18% | [6] 55.8% | [8] 45.1%

C[PH+](c1nc2ccccc2nc1[PH+](C)C(C)(C)C)C(C)(C)C.C[PH+](c1nc2ccccc2nc1[PH+](C)C(C)(C)C)C(C)(C)C.[Au+].[Cl-] (stereo not given)
inactive: [9] 12.2%
active: [1] -76.6% | [2] -82.5% | [3] -59.1% | [4] -90.9% | [5] -91.6% | [6] -97.1% | [7] -93.4% | [8] -99.1% | [10] 8.3%

Cc1nc2sc(C(=O)Nc3cccc4ccccc34)c(N)c2cc1C(O)c1ccccc1 (stereo not given)
inactive: [1] 25.3% | [2] 39.4% | [3] 12.7% | [4] 33.4% | [5] 52.6% | [6] 24.4% | [7] 29.5%
active: [8] -13.7% | [9] 6.95% | [10] 6.27%

O=C(O)c1ccc(-n2cc(/C=N/Nc3ccccc3)c(-c3ccc(F)cc3F)n2)cc1
inactive: [1] 15.4% | [2] 55.2% | [3] 73.1% | [4] 13% | [5] 57.4% | [6] 47.1% | [7] 28.5% | [8] 81.7% | [9] 26.6% | [10] 38.7%

CN(C)c1ccc(C(=O)OCCCCCCl)cc1
inactive: [1] 94.7% | [2] 96.9% | [3] 96% | [4] 77.8% | [5] 96.5% | [6] 102% | [7] 89.1% | [8] 83.9% | [9] 122% | [10] 86.1%

O=C(Nc1ccc(OS(=O)(=O)c2ccc(F)cc2)cc1)C1CCCCCC1
inactive: [1] 98.2% | [2] 96% | [3] 88.9% | [4] 101% | [5] 107% | [6] 110% | [7] 91.7% | [8] 85.1% | [9] 81.5% | [10] 77.4%

COc1ccc(NC2=C(I)C(=O)c3ncccc3C2=O)cc1
inactive: [1] 29.1% | [2] 64.8% | [5] 51.1% | [7] 24.1% | [8] 65.3% | [9] 11%
active: [3] -96.4% | [4] -92.6% | [6] -12.7% | [10] -31.7%

COc1cc2nc3cc([N+](=O)[O-])ccc3c(NCCNCC(C)O)c2cc1OC (stereo not given)
active: [1] -29.6% | [2] 9.5% | [3] -16.2% | [6] 2.74% | [8] -34% | [9] -6.35% | [10] -0.334%
inactive: [4] 28.6% | [5] 14.3% | [7] 18.6%

CCOC(=O)c1c(NC(=O)c2ccc(Cl)cc2)sc2c(CN(C)C)c(O)ccc12
inactive: [1] 101% | [2] 93.8% | [3] 83.6% | [4] 67.5% | [5] 108% | [6] 50.7% | [7] 67.2% | [8] 76.3% | [9] 62.6% | [10] 59.5%

O=S(=O)(NCCNc1nccc(-c2c(-c3ccc(F)c(O)c3)nc3sccn23)n1)c1ccc(O)cc1
active: [4] 6.46%
inactive: [1] 19.8% | [2] 56.3% | [3] 38.2% | [5] 46.3% | [6] 33.3% | [7] 27.2% | [8] 43.4% | [9] 22.2% | [10] 19.3%

COC(=O)c1c(C)c2n(c1C)C(=O)C(c1ccccc1)=C2
inactive: [1] 77.7% | [2] 10.2% | [3] 78.7% | [4] 57.9% | [5] 143% | [6] 74% | [7] 33.1% | [8] 84.2% | [9] 92.8% | [10] 66.8%

c1csc(-c2ccc(CNc3c4ccccc4nc4ccccc34)cc2)c1
inactive: [1] 80.8% | [2] 59% | [3] 63.2% | [4] 27.9% | [5] 65.1% | [6] 58.6% | [7] 35.5%
active: [8] -2.45% | [9] 2.57% | [10] 1.96%

Cn1cc(-c2nonc2-c2cn(C)c3ccccc23)c2ccccc21
inactive: [1] 35.6% | [2] 40.4% | [3] 43.6% | [4] 40.5% | [5] 62.5% | [6] 44.4% | [7] 31.3% | [8] 12.3% | [10] 17.5%
active: [9] 9.67%

CN(C)CCNC(=O)c1ccc(-c2nc3ccc4[nH]ncc4c3c3c2C2CCC3C2)cc1 (stereo not given)
active: [1] -5.51% | [4] 8.05% | [8] -20.9% | [9] 6.57% | [10] -8.33%
inactive: [2] 68.4% | [3] 10.2% | [5] 83% | [6] 17.4% | [7] 15.2%

Nc1cc(C(=O)NC[C@H]2CN(c3ccc(N4CCC(C(=O)O)CC4)cc3)C(=O)O2)ccc1Cl
inactive: [1] 115% | [2] 95.3% | [3] 98.8% | [4] 80.4% | [5] 104% | [6] 101% | [7] 87.7% | [8] 95.8% | [9] 104% | [10] 99.4%

S=c1sc2c(Cl)nc(-c3cccnc3)nc2n1-c1ccccc1
inactive: [1] 21.6% | [2] 89.6% | [5] 90.2% | [7] 73.9% | [8] 92%
active: [3] 2% | [4] -85.6% | [6] -6.92% | [9] -31.7% | [10] -41.5%

COC(=O)c1cc(N=C2NC(=O)/C(=C/C=C/c3ccccc3)S2)ccc1O
inactive: [1] 74.1% | [2] 53.7% | [3] 38.6% | [4] 53.8% | [5] 53.2% | [6] 46.5% | [7] 29% | [8] 17.6% | [9] 20.7% | [10] 31.7%

CCOC(=O)c1c2c(n3cccc(F)c13)C(=O)c1ncccc1C2=O
active: [4] -28.5% | [6] 7%
inactive: [1] 72.4% | [2] 27.7% | [3] 25.6% | [5] 36.8% | [7] 14.4% | [8] 24% | [9] 67.3% | [10] 69.3%

N#Cc1nc(-c2ccc(Cl)cc2)oc1S(=O)(=O)N1CCN(c2ccc(F)cc2)CC1
active: [9] 3.82% | [10] 3.45%
inactive: [1] 87.9% | [2] 111% | [3] 92.2% | [4] 81.3% | [5] 100% | [6] 102% | [7] 107% | [8] 78.6%

CC(C)(C)[Si](C)(C)OC1[C@@H](CNC(=O)NC(=O)NC(N)=O)O[C@@H](n2cnc3c(NC(=O)Nc4ccccc4)ncnc32)[C@H]1O[Si](C)(C)C(C)(C)C (stereo not given in full)
inactive: [1] 94.8% | [2] 90.5% | [3] 74.6% | [4] 95.2% | [5] 88.9% | [6] 77.3% | [7] 101% | [8] 101% | [9] 71.4% | [10] 54.3%

CN(C)Cc1ccc(O)c(C(=O)O)c1
inactive: [1] 124% | [2] 101% | [3] 109% | [4] 96.4% | [5] 70.7% | [6] 101% | [7] 92.8% | [8] 104% | [9] 103% | [10] 101%

Cc1cn(-c2cc(NC(=O)c3cccc(C#Cc4cccc5[nH]nc(N)c45)c3)cc(C(F)(F)F)c2)cn1
inactive: [1] 22.5% | [2] 56.7% | [3] 29.9% | [5] 78.8% | [6] 21.5% | [7] 75.7% | [8] 35.1% | [9] 15% | [10] 20.7%
active: [4] 9.11%

COC(=O)/C=C1/SC(=Nc2cccc(OC)c2)N(CCc2c[nH]c3ccc(O)cc23)C1=O
active: [9] 4.98% | [10] -1.26%
inactive: [1] 57.6% | [2] 66.9% | [3] 62.3% | [4] 55.7% | [5] 117% | [6] 71.8% | [7] 82.2% | [8] 64.9%

COc1cc2c(cc1OCCCN1CCN(CCCOc3cc4c(cc3OC)C(=O)N3CCC[C@H]3C=N4)CC1)C=CC(C)(C)O2
active: [1] -77% | [2] -100% | [3] -65.7% | [4] -58.8% | [5] -83.6% | [6] 4.25% | [7] -71% | [8] -100% | [9] -48.6% | [10] -12.8%
